Each structure is given as a SMILES string. Results filed as inconclusive are left out. Activity calls are given as the source filed them. How the source made its calls: active means hit-call score of the fitted dose curve at least 0.9, where 1 is the maximum; inconclusive means response in the unintended direction; inactive means score below 0.9.

One test is described as follows: ATG_M_06_TRANS: Attagene TRANS-FACTORIAL HepG2 Assay for M06 Transcription Factor (Internal Marker) (AID 2282983).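 Further: reporter transcript level by RT-PCR then capillary electrophoresis fluorescence.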 The conditions noted are these: HepG2 Attagene TRANS M06 internal marker reporter. Put shortly:
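Background-control reporter readout: after 24 h chemical exposure of transiently transfected HepG2 (GAL4-UAS reporter units), mRNA quantified by RT-PCR with fluorescent labeling and capillary electrophoresis. Gain-of-signal fitting against DMSO baseline.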
`C=CC(C)(CCC=C(C)C)OC=O` (stereo not drawn): the compound was called inactive.

For the compound `O=P(c1ccccc1)(c1ccccc1)c1ccccc1`, the outcome was inactive.

As for `O=S(=O)(O)c1cccc2c(S(=O)(=O)O)cccc12`, the compound was called inactive.

For the compound `CCCCOCCOCCSC#N`, the result was inactive.

As for `COC(=O)OC`, the outcome was inactive.

Take `Clc1sc(Cl)c(Cl)c1Cl`: the compound was called inactive.

As to `CN(C)CCCN`, the compound was classed as inactive.

As for `CC1=CCC2C(C1)C2(C)C` (stereo not drawn), the call was inactive.

Take `CCCCCCCCCCCCCCCCCC(=O)OCC(CC)CCCC` (stereo not drawn): the result was inactive.

Regarding `NCCNCCN`, the outcome was inactive.

As for `C=C(C)C(=O)Nc1ccc(Cl)c(Cl)c1`, the compound was called inactive.

With `COC(=O)c1ccc(C)cc1`, the compound was classed as inactive.

Turning to `Nc1cccc(S(=O)(=O)c2cccc(N)c2)c1`, the result was inactive.

As for `CCCC(=O)C(C)=O`, the compound was called inactive.

`NNc1nc(-c2ccc(N)cc2)cs1`: the call was inactive.

In the case of `CC(C)c1ccc(C(C)C)cc1`, the compound was classed as inactive.

For the compound `COCCOCCOCCOCCOCCO`, the outcome was inactive.

For the compound `Cc1ccc2sc3cccc(C)c3c2c1`, the compound was called inactive.

For the compound `CC(C)c1cccc(O)c1`, the compound was classed as inactive.

With `CCCCCC(=O)OCCc1ccccc1`, the result was inactive.

With `COc1ccc(OC)c(OC)c1`, the call was inactive.

A further test in a line: ATG_M_32_TRANS: Attagene TRANS-FACTORIAL HepG2 Assay for M32 Transcription Factor (Internal Marker) (AID 2282984).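 Further: transcript level of a background control reporter unit measured by RT-PCR and capillary electrophoresis.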 The conditions noted are these: HepG2 Attagene TRANS M32 internal marker reporter. The gist of the method:
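Fluorescence-detected mRNA induction, HepG2 liver cells, 24 h after dosing. Multiple GAL4-UAS reporter units introduced by transient transfection; background-control endpoint analysed for gain of signal against DMSO.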
Consider `C=CC(C)(CCC=C(C)C)OC=O` (stereo not drawn), for which the result was inactive.

`Nc1cc([N+](=O)[O-])ccc1O`: the outcome was inactive.

On to `CCc1c(C)cc(N)c(CC)c1N`, for which the call was inactive.

Take `O=P(c1ccccc1)(c1ccccc1)c1ccccc1`: the compound was classed as inactive.

Take `CCCCc1ccc(N)cc1`: the compound was called inactive.

For the compound `CCCCC(CC)COC(=O)/C=C\C(=O)OCC(CC)CCCC` (stereo not drawn), the compound was classed as inactive.

With `CCCCOCCOCCSC#N`, the result was inactive.

On to `COC(=O)OC`, for which the compound was called inactive.

In the case of `Clc1sc(Cl)c(Cl)c1Cl`, the compound was called inactive.

`O=C1OC2(c3cc(Br)c(O)c(Br)c3Oc3c2cc(Br)c(O)c3Br)c2c(Cl)c(Cl)c(Cl)c(Cl)c21`: the call was inactive.

For the compound `CN(C)CCCN`, the result was inactive.

`C[Si](O[Si](C)(C)C)O[Si](C)(C)C`: the outcome was inactive.

With `Cc1ccc(C=O)s1`, the call was inactive.

As to `CC(CCO)CCCC(C)(C)O` (stereo not drawn), the outcome was inactive.

As for `CC(=O)OCC=Cc1ccccc1`, the call was inactive.

In the case of `CC1=CCC2C(C1)C2(C)C` (stereo not drawn), the call was inactive.

`CCCC(C)C=O` (stereo not drawn): the call was inactive.

For the compound `CCCCCCCCCCCCCCCCCC(=O)OCC(CC)CCCC` (stereo not drawn), the compound was called inactive.

On to `NCCNCCN`, for which the compound was classed as inactive.

As for `COC(=O)c1ccc(C)cc1`, the compound was classed as inactive.

As for `Nc1cccc(S(=O)(=O)c2cccc(N)c2)c1`, the result was inactive.

Consider `O=C1c2ccccc2C(=O)N1SC1CCCCC1`, for which the outcome was inactive.

`C=O`: the outcome was inactive.

Regarding `NNc1nc(-c2ccc(N)cc2)cs1`, the result was inactive.

`CC(C)c1ccc(C(C)C)cc1`: the result was inactive.

As to `Cc1ccc(Nc2ccc(O)c3c2C(=O)c2ccccc2C3=O)cc1`, the outcome was inactive.

Turning to `COCCOCCOCCOCCOCCO`, the outcome was inactive.

Turning to `CC(C)c1cccc(O)c1`, the compound was classed as inactive.

`CCCCCC(=O)OCCc1ccccc1`: the call was inactive.

With `COc1ccc(OC)c(OC)c1`, the compound was classed as inactive.

Take `CNC(=O)Oc1ccc2c(c1)[C@]1(C)CCN(C)[C@@H]1N2C`: the compound was classed as inactive.

For the compound `CCOC(=S)SSC(=S)OCC`, the call was inactive.

The values are drawn from PubChem BioAssay (EPA / NIEHS).
